Screening results as filed in PubChem BioAssay.
Rows were chosen to be rich in hits. Some 6.7% of all compounds tested hit in one or more screens of this group.
T cruzi growth-1 – blocks T. cruzi growth in NIH3T3 culture; inhibition, % at 8.34 µM; T. cruzi beta-gal in NIH3T3, GalScreen luminescence, 90 h; AID 624255; hit rate 5.9% among 77,000;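 active means mean inhibition above about 93%, with at least 55% of replicates each passing it, limit read from the data, passing the limit was not always enough; inconclusive means only one of those two conditions holds; inactive means neither condition holds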
C diff HTS – inhibitors of Clostridium difficile growth | Clostridium difficile clinical isolate growth, OD600, 24 h; active compounds read low | growth activity, negative = inhibition, % at 16 µg/mL (by protocol) | AID 1259249 | hit rate 0.25% among 86,000;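 active means mean growth activity at or below -80% and every replicate also at or below -80%; inconclusive means mean at or below -80% but some replicate above -80%; inactive means mean growth activity above -80%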;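 further: 0% = DMSO wells and -100% = levofloxacin 16 µg/mL wells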
Pf Dd2 inh – P. falciparum Dd2 growth inhibition | SYBR Green, 72 h; active compounds read low | activity change, % at 10 µM | hit rate 2.3% among 94,000 | AID 1159554; in the data active means activity change below about -80%; inconclusive means no clear call, values can overlap the other calls
T cruzi growth-2 – blocks T. cruzi growth in NIH3T3 host cells | shares compounds with T cruzi growth-1 | inhibition, % at 8.35 µM | hit rate 72% among 5,600 | T. cruzi beta-gal in NIH3T3, GalScreen luminescence, 90 h;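 active means mean replicate inhibition above about 95% and at least 55% of replicates individually reaching it, limit read from the data; inconclusive means only one of the two criteria is met; inactive means neither criterion is met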
T cruzi growth-3 – Trypanosoma cruzi proliferation inhibition; shares compounds with T cruzi growth-1; T. cruzi beta-gal in NIH3T3, GalScreen luminescence, 90 h; inhibition, % at 2.09 µM; hit rate 21% among 5,600; AID 651740;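 active means mean inhibition above about 95%, with at least 55% of replicates also reaching it, limit read from the data; inconclusive means meets just one of the two conditions; inactive means meets neither condition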;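 further: plate controls were neutral control median for no effect and positive control median for full effect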
NIH3T3 tox – NIH/3T3 (mouse) viability loss; NIH/3T3 viability, CellTiter-Glo ATP luminescence, 90 h; hit rate 14% among 5,600; cytotoxicity (signal decrease), % at 8.35 µM; shares compounds with T cruzi growth-1;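 active means mean signal decrease across replicates above about 35% based on untreated-well scatter, with enough replicates individually passing, limit read from the data; inconclusive means no rule stated though some were filed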;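 further: 0% = median of neutral control wells and 100% = median of positive control wells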
NIH3T3 tox 2 – cytotoxicity in mouse NIH/3T3 fibroblasts. shares compounds with T cruzi growth-1. NIH/3T3 viability, CellTiter-Glo ATP luminescence, 90 h. inhibition, % at 24.9 µM. hit rate 56% among 5,600. AID 651744;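 active means mean loss of cell viability signal at or above a set limit, and enough replicates individually reaching it; inconclusive means meets only the mean limit or only the replicate share; inactive means meets neither condition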;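 further: 0% = median of neutral control wells and 100% = median of positive control wells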
* = called active by the depositor; ? = inconclusive; nt = no result given.

SMILES | T cruzi growth-1 | C diff HTS | Pf Dd2 inh | T cruzi growth-2 | T cruzi growth-3 | NIH3T3 tox | NIH3T3 tox 2
COc1ccccc1S(=O)(=O)N(C)C[C@H]1Oc2cc(C#CCC(C)C)ccc2S(=O)(=O)N([C@@H](C)CO)C[C@H]1C | 113.2* | 3.8 | -67.3 | 95.2* | 108.0* | 12.8 | 80.6*
Cc1cc(C(=O)Nc2cccc3c2O[C@H](CN(C)Cc2ccc(Oc4ccccc4)cc2)[C@H](C)CN([C@@H](C)CO)C3=O)n(C)n1 | -29.9 | -5.8 | -13.0 | nt | nt | nt | nt
C/C=C/c1ccc2c(c1)O[C@H](CN(C)C(=O)Nc1ccc(C(F)(F)F)cc1)[C@@H](C)CN([C@H](C)CO)S2(=O)=O | ? | 10.7 | -19.1 | 101.7* | 100.6* | 36.3* | 68.0*
C[C@@H]1CCCCO[C@@H](CN(C)Cc2ccc(Cl)c(Cl)c2)[C@@H](C)CN([C@H](C)CO)C(=O)c2cc(NC(=O)c3ccccc3)ccc2O1 | 95.9* | 5.2 | -14.2 | 113.7* | 48.7 | 5.5 | 13.9
CN(C)CC(=O)N1[C@H](CO)[C@@H](c2ccc(C#CC3CCCC3)cc2)[C@@H]1C#N | 9.3 | 5.8 | 5.7 | nt | nt | nt | nt
C[C@@H]1CN([C@@H](C)CO)C(=O)c2cc(C#C[C@@H](C)O)cnc2O[C@@H]1CN(C)C(=O)c1ccccc1 | 91.0 | 1.8 | 36.7 | nt | nt | nt | nt
CC(C)NC(=O)Nc1ccc2c(c1)CC(=O)N([C@H](C)CO)C[C@@H](C)[C@@H](CN(C)Cc1ccccc1)O2 | 37.0 | -7.4 | 2.2 | nt | nt | nt | nt
OC[C@H]1[C@H](c2ccc(-c3ccc(F)cc3)cc2)[C@@H]2CN(Cc3cccnc3)CCCCN12 | 110.1* | -2.1 | -66.1 | 114.4* | 90.6 | 16.7 | 102.6*
CCCN(C)C[C@@H]1Oc2ncc(-c3ccccc3)cc2C(=O)N([C@H](C)CO)C[C@H]1C | nt | nt | -34.9 | nt | nt | nt | nt
COc1cccc(-c2ccc([C@@H]3[C@@H](CO)N4CCCCN(C(=O)c5ccc6c(c5)OCO6)C[C@H]34)cc2)c1 | 92.5 | -7.3 | 5.0 | nt | nt | nt | nt
C[C@H]1CN([C@@H](C)CO)C(=O)c2cc(NC(=O)NC3CCCCC3)ccc2O[C@H]1CN(C)C(=O)NC1CCCCC1 | -23.8 | -2.3 | 2.1 | nt | nt | nt | nt
C[C@H]1CN([C@@H](C)CO)S(=O)(=O)c2ccc(-c3ccccc3)cc2O[C@H]1CN(C)Cc1cccc(F)c1 | 118.6* | 15.4 | -42.8 | 93.6 | 101.8* | 24.9 | 107.0*
C[C@H]1CN([C@@H](C)CO)C(=O)c2cccc(NS(=O)(=O)c3ccccc3)c2O[C@H]1CN(C)Cc1ccccc1 | 58.0 | 0.0 | -29.8 | nt | nt | nt | nt
COCC(=O)N(C)C[C@@H]1Oc2ncc(C#CC(C)(C)O)cc2C(=O)N([C@H](C)CO)C[C@@H]1C | -59.0 | -0.8 | 55.5 | nt | nt | nt | nt
O=S(=O)(N[C@H]1CC[C@H](CCn2cc(-c3cccc(F)c3)nn2)O[C@@H]1CO)c1ccc(Cl)cc1 | 11.7 | nt | 4.0 | nt | nt | nt | nt
C[C@@H]1CCCCO[C@@H](CN(C)S(=O)(=O)c2ccc(Cl)cc2)[C@@H](C)CN([C@@H](C)CO)C(=O)c2cc(NS(=O)(=O)c3ccccc3)ccc2O1 | nt | 0.7 | -70.2 | nt | nt | nt | nt
C[C@H]1CCCCO[C@@H](CN(C)C)[C@@H](C)CN([C@@H](C)CO)C(=O)c2cc(NC(=O)Nc3ccc(C(F)(F)F)cc3)ccc2O1 | 37.5 | 11.7 | -10.5 | nt | nt | nt | nt
C[C@@H]1CN([C@@H](C)CO)S(=O)(=O)c2ccc(C#Cc3ccc(F)cc3)cc2O[C@@H]1CN(C)S(=O)(=O)c1ccc(F)cc1 | 113.8* | 13.2 | -43.7 | 105.6* | 114.6* | 26.4 | 43.1*
N#Cc1cccc(-c2ccc([C@H]3[C@@H](CO)N4CCCCN(C(=O)Nc5cccc(F)c5)C[C@@H]34)cc2)c1 | 123.2* | 8.9 | 4.6 | 104.9* | 89.4 | 3.6 | -2.0
COc1cccc(-c2ccc3c(c2)[C@H]2[C@H](CCN2C(=O)C2CCC2)[C@@H](CO)N3)c1 | 25.3 | 2.0 | -9.3 | nt | nt | nt | nt
CC(C)C#Cc1ccc2c(c1)O[C@H](CN(C)C(=O)c1ccccc1)[C@H](C)CN([C@H](C)CO)S2(=O)=O | 87.6 | 1.7 | -51.0 | nt | nt | nt | nt
O=C(NCC[C@H]1CC[C@H](NC(=O)C2CCC2)[C@@H](CO)O1)c1cnccn1 | 52.0 | nt | 4.9 | nt | nt | nt | nt
Cc1noc(C)c1NC(=O)N(C)C[C@H]1OCCCC[C@@H](C)Oc2ccc(NS(=O)(=O)c3cccs3)cc2C(=O)N([C@@H](C)CO)C[C@H]1C | 26.9 | 10.0 | -9.8 | nt | nt | nt | nt
CN1c2ccc(-c3ccccc3F)cc2[C@H]2[C@H](CCN2C(=O)Nc2ccc(F)cc2)[C@H]1CO | ? | 75.2 | 4.7 | 111.1* | 93.6 | -14.8 | 45.4*
Cc1cccc(-c2ccc([C@@H]3[C@@H](CO)N4C(=O)CN(C(=O)c5ccc6c(c5)OCO6)C[C@H]34)cc2)c1 | nt | -11.1 | -6.4 | nt | nt | nt | nt
SMILES | T cruzi growth-1 | C diff HTS | Pf Dd2 inh | T cruzi growth-2 | T cruzi growth-3 | NIH3T3 tox | NIH3T3 tox 2
COc1ccc(NC(=O)Nc2ccc3c(c2)CC(=O)N([C@H](C)CO)C[C@@H](C)[C@@H](CN(C)S(C)(=O)=O)O3)cc1 | 19.3 | 1.1 | 15.0 | nt | nt | nt | nt
CN(C)C(=O)C[C@H]1CC[C@@H]2[C@@H](COc3ccc(NC(=O)C4CCCCC4)cc3C(=O)N2C)O1 | 1.8 | -3.2 | -7.5 | nt | nt | nt | nt
CN1c2ccc(-c3ccc(F)cc3)cc2[C@H]2[C@H](CCN2C(=O)Cc2ccccn2)[C@H]1CO | 5.1 | -13.2 | -28.6 | nt | nt | nt | nt
C[C@@H]1CCCCO[C@H](CN(C)S(=O)(=O)c2ccc(F)cc2)[C@@H](C)CN([C@@H](C)CO)C(=O)c2cc(NC(=O)Cc3ccccc3)ccc2O1 | 89.9 | nt | -75.8 | nt | nt | nt | nt
C[C@@H]1CN([C@@H](C)CO)S(=O)(=O)c2ccc(-c3ccc(C#N)cc3)cc2O[C@@H]1CN(C)Cc1cccc(F)c1 | nt | 10.5 | -18.1 | nt | nt | nt | nt
C[C@H](CO)N1C[C@H](C)[C@H](CN(C)C(=O)CN2CCOCC2)Oc2ncc(C#CCN(C)C)cc2C1=O | 0.3 | -0.9 | 43.5 | nt | nt | nt | nt
O=C(c1ccc(F)cc1)N1CC[C@@H]2[C@H](CO)Nc3ccc(C#Cc4ccc(F)cc4)cc3[C@@H]21 | 27.8 | 8.2 | -56.8 | nt | nt | nt | nt
C[C@@H]1CCCCO[C@H](CN(C)C(=O)Nc2ccc(F)cc2)[C@H](C)CN([C@H](C)CO)C(=O)c2cc(NC(=O)Nc3ccc(C(F)(F)F)cc3)ccc2O1 | 92.6 | 4.0 | -77.0 | nt | nt | nt | nt
COc1ccccc1-c1ccc([C@H]2[C@H](C#N)N(C(=O)C3CC3)[C@H]2CO)cc1 | 105.2* | 10.4 | -5.0 | 76.7 | 24.7 | 6.5 | ?
